# Measurements published in PubChem BioAssay AID1918969 (ICCB-Longwood Screening Facility, Harvard Medical School, 2023).
# Several values for one entry are separate records, joined by “and”; a condition that tells them apart may be missing. Equal values may be shown once. Screen size: about 190,000 compounds; about 280 (0.15%) were called active. For the sample, actives were picked, then their nearest neighbours and some compounds at random. Values without a mark were called inactive. Cut-off read from the data, not from the text of the source: active = inhibition above about 27% (passing the limit was not always enough); inactive = the rest.
# Tested on: HCMV UL50-UL53 nuclear egress complex (human cytomegalovirus)
# Assay: HCMV nuclear egress complex disruptors – biochemical, HTRF (AID 1918969)
# Details: HTRF UL50-UL53 interaction, normalized percent inhibition; hits give high values; concentration not given here
row,SMILES,inhibition
1,O=S(=O)(NCCc1ccccn1)c1cc(Cl)cc(Cl)c1O,-28.9%
2,CCN(CC)c1ccc2cc(-c3csc(-c4nc(-c5cc6ccc(N(CC)CC)cc6oc5=O)cs4)n3)c(=O)oc2c1,-0.5%
3,CC(Nc1nc(N2CCCC2)nc2ccccc12)c1ccccc1 (stereo not drawn),38.8% and -22.4%
4,CC1=Nc2c(ccc3cccnc23)C1(C)C,-24.6%
5,CC(C)(C)c1ccc(CN2C(=O)N(Cc3ccccc3)S(=O)(=O)c3ccccc32)cc1,-19.5%
6,Cc1c(C(=O)O)sc2ncnc(N3CCN(c4ccccn4)CC3)c12,-8.6%
7,COc1ccccc1N1CCN(C(=O)Cc2csc(NC(=O)Nc3ccccc3)n2)CC1,-7.3%
8,C=C(C)C1Cc2c(C)nn(S(=O)(=O)c3ccc(C)cc3)c2C1 (stereo not drawn),-7.3%
9,CNC(=O)COC(=O)c1ccc(Br)o1,-3.2%
10,CCCCCC#CCC#CCCCCCCCC(=O)O,-8.8%
11,C#CCn1c(O)c(N=NC(=O)c2cc(OC)c(OC)c(OC)c2)c2ccccc21,-43.6%
12,CC(C(=O)Nc1ccc(S(=O)(=O)N2CCCC2)cc1)N(C)Cc1ccc(F)cc1 (stereo not drawn),-5%
13,Cc1ccc(-n2c(=O)c3c(n4c(SCC(N)=O)nnc24)-c2ccccc2CC32CCCCC2)cc1,-17.8%
14,Cc1cc(C)c2[nH]c(=O)c(CN(C(=O)Nc3ccccc3F)C3CC3)cc2c1,-21%
15,CCc1ccccc1N1CC(c2nc3ccccc3n2CCCCOc2ccccc2)CC1=O (stereo not drawn),74.6% (active)
16,CCc1nn(CC(=O)NCC2CCCO2)c(=O)c2cc3ccccc3n12 (stereo not drawn),-52.3%
17,CCn1c(=O)c(=O)n(CC)c2cc(N3CCCCC3)c(NC(=O)c3ccccc3)cc21,-23.2%
18,CCOc1cc(/C=C2/C(=O)N(c3nn[nH]n3)N=C2C)cc(Cl)c1OCC,-8.7%
19,CCOC(=O)N1CCCC1C(=O)O (stereo not drawn),-17.9%
20,CCOC(=O)c1c(NC(=O)CSc2nccn2C)sc2c1CCC(C)C2 (stereo not drawn),-12.2%
21,Fc1cccc(Cl)c1CSc1nnc(-c2c[nH]c3ccccc23)o1,15.6%
22,CCOc1cccc(C(=O)Nc2ccccc2C(=O)OC)c1,9.1%
23,COC(=O)c1sccc1NC(=O)c1cc(=O)n2c(nc3cc(C)c(C)cc32)s1,-30.2%
24,CCOc1ccc(NC(=O)CCCN2C(=O)/C(=C/c3ccc(Cl)cc3)SC2=S)cc1,-12.3%

row,SMILES,inhibition
1,O=C(COC(=O)Cc1ccc(F)cc1)Nc1ccccc1,1.8%
2,O=C(CCc1nc2ccccc2s1)OCC(=O)c1ccco1,-34.2%
3,CCOc1ccc(N2C(=O)N(CC(=O)N3CCCCC3C)c3ccccc3S2(=O)=O)cc1 (stereo not drawn),-6.7%
4,Cc1cc(C)cc(-n2c(CCC(=O)O)ccc2-c2cccs2)c1,-19.7%
5,COc1ccc(NC(=O)CN2C(=O)C(C)(C)c3ccccc32)cc1,-13.1%
6,S=C(c1ccncc1)N1CCOCC1,-13.4%
7,CNc1nc(OC)nc(N(C)C)n1,11.3%
8,COc1ccc(N(Cc2nc3ccccc3s2)S(=O)(=O)c2cccs2)cc1,-24.9%
9,NNC(=O)CCCc1nc2ccccc2s1,-31.3%
10,NS(=O)(=O)c1ccc(NC(=O)c2cc(-c3ccc4c(c3)OCO4)nc3ccccc23)cc1,-4.6%
11,CCCCn1c(SCC(=O)N2CCCC2)nc2cn(C)nc2c1=O,-19.7%
12,Cn1c2c(c3cc(C4CCCCC4)ccc31)CCCCC2=O,1.4%
13,Cc1cc(C)cc(NC2=NS(=O)(=O)c3ccccc32)c1,7.9%
14,CCN(CC)c1nc(-c2ccccc2O)nc2ccccc12,-4.1%
15,O=C(Nc1c[nH]c(=O)[nH]c1=O)c1ccco1,-1.3%
16,CCCC(O)c1nc2ccccc2n1CCOc1ccccc1Cl (stereo not drawn),-14.3%
17,CCOC(=O)C(C(=O)c1ccccc1)C1(O)C(=O)c2ccccc2C1=O (stereo not drawn),94.1% (active)
18,O=C(CC1=NS(=O)(=O)c2ccccc2N1)N1CCN(C(c2ccccc2)c2ccccc2)CC1,-9.6%
19,CCOC(=O)C1=C(C)N(c2ccc(OC)cc2)C(=O)/C1=C\c1ccco1,-53.1%
20,Cc1nc(Nc2ccc(NC(=O)C(C)(C)C)cc2)cc(N(C)C)n1,7.9%
21,CCOc1ccc(/C=C2\SC(=O)N(CCNC(=O)c3c(CC)noc3C)C2=O)cc1OC,-3.2%
22,O=c1c(-c2nnc3c(Cl)nc4ccccc4n23)coc2ccccc12,-9.1%
23,CCN1C(=O)c2cccc3c(S(=O)(=O)Nc4cccc(C)n4)ccc1c23,-9%
24,CCn1c(=O)c(=O)n(CC)c2cc(N3CCCCC3)c(NC(=O)c3ccc(Cl)cc3)cc21,62.9% (active)

row,SMILES,inhibition
1,COc1cc(-c2noc(-c3ccccc3)n2)ccc1OCC(=O)Nc1ccc(F)cc1,-31.7%
2,CCn1c(COC(=O)C2CSC3(C)CCC(=O)N23)nc2cc(S(=O)(=O)N(C)C)ccc21 (stereo not drawn),-24.2%
3,Cc1ccc(C)c(NC(=O)Cc2coc3ccc(C)cc23)c1,-31.3%
4,Cc1ccc(CNC(=O)c2ccc(-n3nnc4cccnc43)cc2)cc1,-21.8%
5,CCOC(=O)C1(C2(O)C(=O)c3ccccc3C2=O)CCCC1=O (stereo not drawn),7.6%
6,Cc1ccc(NC(=O)CCCc2nc3cccnc3n2CCC(C)C)cc1,-10.6%
7,O=C(CCS(=O)(=O)c1ccc2c(c1)NC(=O)CS2)NCc1ccccc1Cl,-15.7%
8,CC1=C(C(=O)OCCOc2ccccc2)C(c2cccnc2)C2=C(CC(c3ccc(Cl)cc3)CC2=O)N1 (stereo not drawn),-27.9%
9,Cc1nnc(NC(=O)Cn2cnc3oc(C)c(C)c3c2=O)s1,-21.8%
10,CC(C)CCNC(=O)C1(C)Cn2c(cc3ccccc32)C(=O)N1C1CC1 (stereo not drawn),-9.6%
11,COc1cc(=O)[nH]c(SC(C)C(=O)Nc2ccccc2)n1 (stereo not drawn),-5.6%
12,CC(C(=O)OCc1ccc(F)cc1)N1C(=O)c2ccccc2C1=O (stereo not drawn),-2.6%
13,O=C(Oc1ccccc1)c1cccc(C(=O)Oc2ccccc2)c1F,-13.9%
14,O=C(NC1CCCCC1)c1ccc(-n2ccc3ccccc32)s1,37.9% (active)
15,O=C(O)CCCOc1ccc(Cl)cc1,-22.4%
16,NC(=O)c1ccc(-c2ccccc2)cc1C(N)=O,-28.2%
17,CCC(Sc1nc2ncccc2o1)C(=O)N(Cc1ccccc1)C(C)C (stereo not drawn),-29.3%
18,O=C(Nc1ccc2sccc2c1)C1CC1,-0.1%
19,Cc1nn(C)cc1CN(C)C(=O)c1cnn2c(C(F)(F)F)cc(-c3ccc(Br)cc3)nc12,-24.9%
20,COc1ccc(OC)c(NC(=O)Cn2cnc3c2c(=O)n(C)c(=O)n3C)c1,-4.9%
21,CCOC(=O)c1cccc(NC(=O)c2ccc(CN3CC(=O)N4CSCC4C3=O)cc2)c1 (stereo not drawn),-6.4%
22,CC12CCOC1N(c1ccccc1)c1ccccc12 (stereo not drawn),-18.7%
23,COc1ccc(OC)c(NC(=O)c2cc3c([nH]c2=O)CC(C)(C)CC3=O)c1,3.5%
24,CC1(C)Cc2cccc(Oc3ncnc4sccc34)c2O1,-13%

row,SMILES,inhibition
1,CNC(=O)c1ccc(N2CCOc3ccc(Cl)cc32)s1,14.6%
2,Cn1c(CNC(=O)OC(C)(C)C)nnc1SCc1c(F)cccc1Cl,-17%
3,CCOC(=O)c1ccc(N=C2SC(C(=O)Nc3ccc(C)cc3C)CC(=O)N2C)cc1 (stereo not drawn),-8.2%
4,CN(C)S(=O)(=O)c1ccc2nc(NC(=O)CN3C(=O)c4ccccc4C3=O)sc2c1,-36.1%
5,O=C(Nc1ccc2oc(-c3ccccc3Br)nc2c1)c1cccc([N+](=O)[O-])c1,7%
6,CCCn1c2ccccc2n2cc(-c3ccc(F)cc3)nc12,-23.6%
7,O=C(Cc1nc2ccccc2n1C(F)F)c1ccccc1,-21.1%
8,Cc1cc(=O)n2[nH]c(CN(C(=O)CC(C)C)c3ccc(Cl)cc3)nc2n1,-9.7%
9,CC1(C)CC(NCCNC2=CC(=C(C#N)C#N)CC(C)(C)C2)=CC(=C(C#N)C#N)C1,-0.1%
10,COc1ccc(C(=O)CSc2nc3nc[nH]c3c(=O)[nH]2)cc1,-13.4%
11,Cc1cc(C(=O)CSc2ccc(S(=O)(=O)N(C)C)cn2)c(C)n1-c1ncn[nH]1,-15%
12,CC1(C)CC(=O)C2=C(C1)N(Cc1ccco1)C(=O)C2(NC(=O)c1cccs1)C(F)(F)F (stereo not drawn),-5.4%
13,Cc1ccc(C)c2c1NC(c1ccc(Br)cc1)C1CC=CC21 (stereo not drawn),-3.3%
14,CC1CCN(C(=O)c2cn(C)cc3c(=O)n(-c4ccccc4)nc2-3)CC1,-66.2%
15,CCOc1cc(C=C2C(=O)NC(=O)NC2=O)ccc1OCCOCCOc1ccc(C)cc1,45.8% (active)
16,CCOC(=O)c1c(NC(=O)Cc2ccccc2)sc(C(=O)Nc2cccc(C(F)(F)F)c2)c1C,8.1%
17,O=C(OCc1nc2ccccc2s1)c1coc2ccccc2c1=O,54.6% (active)
18,CCOc1cc(C=C2C(=O)NC(=O)NC2=O)ccc1OCCOc1ccc([N+](=O)[O-])cc1,-8.1%
19,Cc1cc(C)c(C(N)=O)c(=O)[nH]1,-10.3%
20,CC1=NOC(=O)C1C(c1cccc(Br)c1)c1c(C)[nH]n(-c2ccccc2)c1=O (stereo not drawn),59.5% (active)
21,O=C(NCCO)c1ccc(C(=O)NCCO)cc1,-13.4%
